Hit rate of the full screen: of about 1,500 compounds, about 460 (31%) were called active. Inconclusive results (about 1%) are left out.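 Rule for the calls: active = curve reaches 40% activation over neutral controls at an AC40 no higher than the top valid tested concentration; inconclusive = no clear call, values can overlap the other calls; inactive = signal moving opposite to the expected increase, and the rest.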 These entries were drawn from the full list. Measured potencies and affinities stand elsewhere.
Assay: activators of glucose-dependent insulin secretion, dose response, cell-based, INS-1E, Gaussia luciferase, luminescence, cherry-pick, set 2 (AID 977607);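 note: 0% = median of the plate neutral control wells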
Conditions: INS-1E GLuc insulin secretion reporter, 2-3 h, active compounds read high; at 35 µM, 100% = signal doubled over neutral wells unless noted

Max activation, inactive:
CN(C)S(=O)(=O)c1cccc(-c2csc(N/N=C/c3ccco3)n2)c1 -17.2% [at 3.8 µM, 100% = signal doubled over neutral wells]
CCc1cccc(NC(=O)C2CCCN2S(=O)(=O)c2ccc3c(c2)n(C)c(=O)c(=O)n3C)c1 (stereo not drawn) -17.8%
CCOc1cc(OCC)cc(C(=O)Nc2cccnc2)c1 14.6% [at 1.2 µM, 100% = signal doubled over neutral wells]
C=C1[C@@H](O)[C@H](CC(C)C)N(Cc2ccccc2Br)S1(=O)=O -22.8%
COc1ccc(-n2c(-c3ccc(Cl)cc3)c[nH]c2=S)cc1 14.5%
CCCOc1ccc(/C=N/NC(=O)C(=O)Nc2ccccn2)cc1 19.6%
CC(C)CCC(O)(CCC(C)C)C(=O)NN1CCCCC1 26.3% [at 0.015 µM, 100% = signal doubled over neutral wells]
O=c1cc(Cl)[nH]c(=O)n1Cc1ccccc1 -18% [at 0.135 µM, 100% = signal doubled over neutral wells]
Cc1cc(C(=O)Nc2cccc(O)c2)c(C)o1 50.1% [at 0.135 µM, 100% = signal doubled over neutral wells]
Cc1ccc(NC(=O)c2ccccc2-c2ccccc2C(=O)O)cc1C -15.4% [at 0.046 µM, 100% = signal doubled over neutral wells]
CCCn1nc(C(=O)NC2CC2)c2ccccc2c1=O -11.7% [at 0.135 µM, 100% = signal doubled over neutral wells]
CCCn1nc(C(=O)NC2CCCC2)c2ccccc2c1=O 14.9% [at 0.135 µM, 100% = signal doubled over neutral wells]
CCNc1nc(C)nc2c1oc1ccccc12 20.6% [at 11 µM, 100% = signal doubled over neutral wells]
CC(C)Oc1cccc(C(=O)C2CCCN(C(=O)CCc3cnn(C)c3)C2)c1 (stereo not drawn) -16.9% [at 0.0016 µM, 100% = signal doubled over neutral wells]
CCCCCCc1cc2cc(C(=O)Nc3cccc(OC)c3)c(=O)oc2cc1O -54.3% [at 1.2 µM, 100% = signal doubled over neutral wells]
COc1ccc(Cl)cc1C(=O)Nc1cccc(-c2ccc3nncn3n2)c1 -16.9% [at 0.015 µM, 100% = signal doubled over neutral wells]
COCCn1c(=O)[nH]c2cc(C(=O)Nc3cc(OC)c(OC)c(OC)c3)ccc2c1=O -21.3% [at 11 µM, 100% = signal doubled over neutral wells]
Cc1ccnc(NC(=O)Nc2ccc(Br)cc2Cl)c1 -16.6% [at 0.0016 µM, 100% = signal doubled over neutral wells]

— PubChem BioAssay AID977607 (Broad Institute, 2014)
